Compound activity: PubChem BioAssay, National Center for Advancing Translational Sciences (NCATS)
TDP1 cell CPT: qHTS for Inhibitors of human tyrosyl-DNA phosphodiesterase 1 (TDP1): qHTS in cells in presence of CPT. chicken DT40 Tdp1-/-;hTDP1 cells + 20 nM CPT, ATP luminescence, 48 h. Potency, µM (series often up to 46.2 µM), without a hit: at the top dose activity change, negative = growth inhibition, usual class: inhibitors. actives 12% (n = 420,000). AID 686979, 2013; further: potency means the concentration at half of the fitted maximal effect; nearly all actives have a fitted effect of over 55% in size
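Cell growth measured by CellTiter-Glo luminescence after a minimum 48 h, 37 C compound exposure with 20 nM CPT in Tdp1-knockout DT40 cells stably expressing hTDP1, seeded 400/well; qHTS titration format.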
DT40 TDP1 no CPT: qHTS for Inhibitors of human tyrosyl-DNA phosphodiesterase 1 (TDP1): qHTS in cells in absence of CPT. DT40 Tdp1-/- hTDP1 cells, no CPT, ATP luminescence, 48 h. Potency, µM (highest dose often 46.2 µM), inactives show at the top dose activity change, negative = growth inhibition, most hits filed as inhibitors. actives 15% (n = 420,000); further: potency means the concentration at half of the fitted maximal effect; nearly all actives have a fitted effect of over 55% in size
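Growth of hTDP1-complemented DT40 Tdp1-knockout cells is measured by ATP luminescence after at least 48 hr compound exposure at 37 °C, with DMSO substituting for the 20 nM CPT used in the parallel screen.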
IL-1B inflam inh: qHTS for Inhibitors of Inflammasome Signaling: IL-1-beta AlphaLISA Primary Screen | THP-1 LPS/ATP IL-1B secretion, AlphaLISA, 16 h; hits give low values | activity change, % at 57.5 µM | actives 4.7% (n = 360,000) | AID 743279, 2014; in the data active means activity change below about -50%; inconclusive means mostly about -30% to -49%
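THP-1 cells pretreated 1 hr with compounds (up to 57.5 uM final), then stimulated with LPS (250 ng/mL final) plus ATP (1.25 mM final); secreted IL-1B measured by AlphaLISA after 16 hr, decreased signal indicating inhibition.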
HT1080 IDH1KD tx: qHTS for induction of synthetic lethality in tumor cells producing 2HG: qHTS for the HT-1080-IDH1KD cell line; AID 686971, 2013; actives 2% (n = 360,000); Potency, µM (top dose mostly 46.1 µM), for inactives: top-dose activity, negative = toxicity, most hits filed as cytotoxic; HT-1080 IDH1 knockdown viability, ATP luminescence, 48 h;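 further: potency means the concentration at half of the fitted maximal effect; 0% = DMSO wells and -100% = cell-free medium wells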
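After a 2 h attachment period, IDH1KD HT-1080 cells took pin-transferred compound for 48 h at 37 °C; ATP-based luminescence after 10 min room-temperature reagent incubation reported viability.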
ELG1 repair inh: qHTS screen for small molecules that inhibit ELG1-dependent DNA repair in human embryonic kidney (HEK293T) cells expressing luciferase-tagged ELG1; HEK293T ELG1-luciferase reporter, luminescence, 16 h; DNA damage induced by 5-fluorouridine; AID 504467, 2011; actives 2.3% (n = 330,000); Potency, µM (series often up to 46.1 µM), for the others: top-dose activity change, negative = inhibition, usual class: inhibitors; further: potency means the concentration at half of the fitted maximal effect; nearly all actives have a fitted effect of over 55% in size
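DMSO vehicle served as the neutral condition. Each well held 2,000 cells given 5-fluorouridine plus compound; after 16 hr at 37 °C/5% CO2, ONE-Glo was added and luciferase measured 30 min later.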
HT1080-NT tox: qHTS for induction of synthetic lethality in tumor cells producing 2HG: qHTS for the HT-1080-NT fibrosarcoma cell line. actives 1.6% (n = 360,000). Potency, µM (titrated, usually from 46.1 µM), inactives show at the highest dose activity, negative = less viability, actives largely listed as cytotoxic. HT-1080-NT fibrosarcoma viability, CellTiter-Glo ATP luminescence, 48 h;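 further: NT is the 2HG producing partner of a matched IDH1 knockdown line; potency means the concentration at half of the fitted maximal effect; 0% = DMSO-treated cells and -100% = media-only wells without cells; nearly all actives have a fitted effect of over 55% in size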
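A 48-hour cytotoxicity screen used HT-1080-NT cells plated 2 hours before compound delivery. ATP-based CellTiter-Glo luminescence measured viability, normalized to DMSO and no-cell controls.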
* marks the source's active call; other numbers are inactive results; ? = inconclusive; . = no result given; ! = a repeat was not active. A selection: hits, their analogues and other compounds. The true share with any hit is near 19%. Unless noted, the call rests on the fitted dose curve; in most records, active means well fitted curve in the direction sought with a large enough effect; inconclusive means small, poorly fitted or top-dose-only effect, or another doubt; inactive means no such curve, though single readings can be large; an effect the other way counts as inactive or inconclusive. Unless noted, on the % scale 0 is the no-effect control and ±100 the full control effect.

SMILES | TDP1 cell CPT | DT40 TDP1 no CPT | IL-1B inflam inh | HT1080 IDH1KD tx | ELG1 repair inh | HT1080-NT tox
O=C(CSc1nnc(-c2ccccc2)o1)N1CCCCC1 | -1% | -6% | -14 | 6% | ? | 11%
COC(=O)c1ccc2c(c1)C(C)(C)C(/C=C/c1ccccc1O)=[N+]2C | 3.2µM* | 3.2µM* | -100* | 3.5µM* | 6.5µM* | 4.5µM*
COCCCN1C(=O)C(CC(=O)NCc2cccs2)CC(C(=O)N(C)C)=C1C (stereo not given) | 3% | 3% | 17 | 0% | . | 18%
Cc1ccc(CSC(Nc2ccc(F)cc2)=C(C#N)C#N)cc1 | 3.7µM* | 3.3µM* | -57* | ? | ? | ?
Cc1c(Cl)cccc1-n1c(SCC(=O)NCc2ccccc2)nc2n[nH]c(C)c2c1=N | 15µM* | 12µM* | . | . | . | .
O=C(Nc1ccc2c(c1)OCO2)C1CCCCN1S(=O)(=O)c1ccccc1 (stereo not given) | ? | ? | 1 | -3% | 9% | 1%
CC(C)CN(C(=O)COC(=O)CCc1nc2ccccc2s1)c1c(N)n(Cc2ccccc2)c(=O)[nH]c1=O | 16µM* | ? | -7 | 8% | 3% | 5%
O=C(Cn1cnc2cc([N+](=O)[O-])ccc2c1=O)Nc1ccccc1-c1ccccc1 | 23µM* | ? | 0 | 0% | ? | 0%
O=C(NC1CCCCC1)C(c1cc2ccccc2o1)N1CCOCC1 (stereo not given) | 6% | 0% | -21 | 15% | . | 13%
O=C(COc1ccccc1Cl)Nc1nc(-c2ccc(F)cc2)ns1 | 4% | -21% | . | . | . | .
O=C(c1ccncc1)N1CCC2(CCCN(c3ccccn3)C2)CC1 | -26% | ? | . | . | . | .
CCOC(=O)c1c(C)[nH]c(C)c1S(=O)(=O)N1CCCC(C(=O)Nc2cc(C)ccc2C)C1 (stereo not given) | -21% | -13% | . | . | . | .
Cc1cc(C)n2nc(C(=O)N/N=C/c3ccco3)nc2n1 | 1% | -18% | -8 | 14% | -11% | 15%
CCN1C(=O)[C@H]2[C@@H](c3ccc(-c4ccc5c(c4)OCO5)cc3)N3CCC[C@@]3(C(=O)OC)[C@H]2C1=O | ? | 12µM* | -26 | 1% | ? | 6%
O=C1NC[C@@H](CCCCN2C[C@H](Cc3ccc(O)cc3)N(Cc3ccccc3)C(=O)C2=O)N(CCc2ccc(O)cc2)C1=O | -3% | -11% | -1 | 8% | . | 19%
CC(C)(C)NC(=O)C1c2ccccc2OCC(=O)N1CC(F)(F)F (stereo not given) | 0% | -12% | 22 | 10% | . | 27%
CC[C@](N)(CCC(=O)O)C(=O)O | -2% | 19µM*! | . | . | . | .
O=c1c2ccccc2[nH]c2ccc(O)cc12 | 16% | -25% | -71* | -2% | ? | 3%
Cc1ccc(S(=O)(=O)N(C)c2ccccc2C(=O)N2CCOCC2)cc1 | 0% | -12% | 1 | 0% | 6% | -2%
O=C(CSc1nnc(C2CCCCC2)o1)Nc1ccccc1Cl | 4% | ? | -12 | -10% | ? | -13%
CC1=C(C(=O)Nc2cccc(C(F)(F)F)c2)C2(CCCCCC2)OC1=O | 16µM* | ? | . | . | . | .
CC(C)NC(=O)N1CCC2(CC1)CCN(C(=O)c1cnccn1)CC2 | -2% | -2% | . | . | . | .
CCOC(=O)C(=CNc1cc(C)nn1-c1ccc(C)cc1)C(=O)OCC | 23µM* | 9.2µM* | -9 | -14% | 13µM* | -21%
CCCn1c(SCC(=O)c2cc(OC)ccc2OC)nnc1C(C)C | 16µM* | ? | -20 | 2% | 5% | 8%
Cc1ccn(CC(=O)N2CCCC(N3CCN(c4ccc(F)cc4)CC3)C2)n1 (stereo not given) | -7% | 17% | 0 | 10% | 3% | -1%
SMILES | TDP1 cell CPT | DT40 TDP1 no CPT | IL-1B inflam inh | HT1080 IDH1KD tx | ELG1 repair inh | HT1080-NT tox
COc1ccc(Cn2nnnc2C(C(C)C)N(Cc2ccco2)Cc2cccs2)cc1 (stereo not given) | ? | ? | -11 | -11% | 1% | -4%
Cc1ccc(-c2nc3cccnc3s2)cc1NC(=O)C(C)C | -18% | -8% | . | . | . | .
Cc1cccc(NC(=S)NC(=O)c2cccs2)n1 | -1% | -13% | 33 | 5.6µM* | ? | 1.3µM*
COc1cccc(C2=CC(c3ccccc3O)NC(C)(C)N2)c1 (stereo not given) | 13µM* | 16µM* | . | . | . | .
COc1ccc(NC(=S)N(CCCN2CCN(C)CC2)Cc2cccs2)cc1 | 6% | -5% | -2 | -2% | 0% | -3%
NCCCn1c(C(=O)c2cc(Cl)c(N)c(Cl)c2)c2ccc(C(F)(F)F)cc2[n+]1[O-] | ? | 18µM* | ? | -16% | 22% | -6%
Nc1ccc(Sc2ccc([N+](=O)[O-])cc2)cc1 | ? | ? | -70* | 0% | 6% | -5%
COc1ccc(-c2oc3cc(O)c(OC)c(O)c3c(=O)c2OC)cc1 | 10µM* | 13µM* | 48 | 21µM* | 12% | ?
CC(=O)c1ccc(NC(=O)CC2Sc3ccccc3NC2=O)cc1 (stereo not given) | 12µM* | 13µM* | . | . | . | .
CCC(CC)CN1CCC(CN2C(=O)C(=O)NC[C@@H]2CC(C)C)CC1 | 7% | 24% | 12 | 22% | . | 12%
COc1cc(C2c3c(-c4cc(C)ccc4O)n[nH]c3C(=O)N2CCCO)ccc1OCCC(C)C (stereo not given) | ? | 29µM* | . | . | . | .
CN(C)c1ncc2nc(-c3ccc(F)cc3)c(=O)n(CCC#N)c2n1 | 23% | -3% | . | . | . | .
Cc1[nH]c2ccc(C(=O)OC(C)C(=O)NC3(C#N)CCCCC3)cc2c1C (stereo not given) | ? | ? | -3 | -7% | 8% | -13%
CCc1nc2ccc(C(=O)NCCC(C)C)cn2c1N(CC)CCOC | ? | 21µM* | 40 | 22% | . | 17%
CCOC(=O)C1(CCc2ccccc2)CCN(C(=O)c2occc2C)CC1 | ? | 15µM* | -12 | 3% | ? | 6%
Cc1ccc(C(C)(C)C)cc1S(=O)(=O)Nc1cccc(C(=O)N2CCN(c3ccccn3)CC2)c1 | 29µM* | 16µM* | -9 | -30% | ? | -23%
CN1CCC(Nc2ncc3ncnc(Nc4ccc(F)c(Cl)c4)c3n2)CC1 | ? | 21µM* | . | . | . | .
